For some assays here: Entries with a potency or affinity are not part of this list. Calls of active or inactive are those of the source. Unless noted, no rule for the calls is given here.
Experiments:
[1] = antimalarial activity against Dd2 strain (AID 2302;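 active = growth inhibition above 50% at the single 2 µM test dose, taken to imply half-maximal potency below 2 µM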;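 also: 0% = DMSO untreated growth and 100% = chloroquine plus artemisinin killed control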); settings: P. falciparum Dd2 in RBCs, LDH growth readout, 72 h; at 2 µM; stronger effect = higher value
[2] = human hepatoma cell viability loss – ATP luminescence, cytotoxicity control for P. falciparum antimalarial project, primary screen (AID 2303;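 active = inhibition above 50%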;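 also: 0% = DMSO wells and 100% = digitonin-killed cells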); settings: HepG2 viability, 24-48 h, at 10 µM, stronger effect = higher value
[3] = target: L-lactate dehydrogenase (Plasmodium falciparum (isolate CDC / Honduras)) (UniProt Q27743); assay: PfLDH activity inhibition – cell lysate, 3D7 strain, counter-screen for P. falciparum growth inhibition project (AID 2304);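 also: 0% = vehicle and 100% = reference inhibitor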; settings: P. falciparum 3D7 crude extract, LDH APAD/NBT absorbance; at 2 µM; stronger effect = higher value
[4] = inhibition of 3D7 malaria parasite growth – strain 3D7 (AID 2306);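 also: 0% = DMSO wells and 100% = chloroquine plus artemisinin control wells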; settings: P. falciparum 3D7 erythrocytic growth, LDH absorbance, 72 h; at 2 µM; stronger effect = higher value
[5] = target: Calcium-dependent protein kinase 1 (Plasmodium falciparum (isolate 3D7)) (UniProt P62344); assay: PfCDPK1 kinase inhibitors, biochemical, TCAMS library (AID 1159585; cut-off not given, nearly all actives have IC50 up to about 0.98 µM;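 also: inhibitors leave more ATP so luminescence rises with inhibition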); settings: recombinant PfCDPK1, Kinase-Glo ATP depletion luminescence
[6] = target: Plasmodium falciparum protein kinase 6 (PK6, PF3D7_1337100) (UniProt Q8IDW1); assay: PfPK6 kinase inhibitors, biochemical, TCAMS library (AID 1159586); settings: recombinant PfPK6, Kinase-Glo ATP depletion luminescence
[7] = target: Protein kinase 7 (PK7), Plasmodium falciparum 3D7 (PF3D7_0213400) (UniProt Q7YTF7); assay: inhibition of Plasmodium PK7 catalytic activity – biochemical, TCAMS antimalarial set, Kinase-Glo luminescence (AID 1159587); settings: recombinant PfPK7, Kinase-Glo ATP depletion luminescence
[8] = target: Calcium-dependent protein kinase 4 (Plasmodium falciparum (isolate 3D7)) (UniProt Q8IBS5); assay: PfCDPK4 kinase inhibitors, biochemical, TCAMS library (AID 1159588; cut-off not given, nearly all actives have IC50 up to about 0.91 µM); settings: recombinant PfCDPK4, Kinase-Glo ATP depletion luminescence
Sequence of Calcium-dependent protein kinase 4 (Plasmodium falciparum (isolate 3D7)) (Q8IBS5 whole entry, looked up): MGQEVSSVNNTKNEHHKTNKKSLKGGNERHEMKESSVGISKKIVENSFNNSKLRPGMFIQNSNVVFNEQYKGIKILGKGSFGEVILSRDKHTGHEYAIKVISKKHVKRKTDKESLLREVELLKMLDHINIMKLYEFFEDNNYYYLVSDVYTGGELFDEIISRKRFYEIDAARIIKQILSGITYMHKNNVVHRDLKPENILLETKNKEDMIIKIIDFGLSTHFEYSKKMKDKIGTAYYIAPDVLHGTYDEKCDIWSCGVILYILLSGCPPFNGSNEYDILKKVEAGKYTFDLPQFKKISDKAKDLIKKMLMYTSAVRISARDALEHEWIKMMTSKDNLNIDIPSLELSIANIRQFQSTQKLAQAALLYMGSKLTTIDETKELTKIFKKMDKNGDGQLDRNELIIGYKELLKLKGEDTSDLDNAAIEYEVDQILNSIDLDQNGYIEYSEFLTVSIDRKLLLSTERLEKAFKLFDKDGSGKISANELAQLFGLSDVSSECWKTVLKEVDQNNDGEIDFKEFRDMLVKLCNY

Sequence of Protein kinase 7 (PK7), Plasmodium falciparum 3D7 (PF3D7_0213400) (Q7YTF7 1-343): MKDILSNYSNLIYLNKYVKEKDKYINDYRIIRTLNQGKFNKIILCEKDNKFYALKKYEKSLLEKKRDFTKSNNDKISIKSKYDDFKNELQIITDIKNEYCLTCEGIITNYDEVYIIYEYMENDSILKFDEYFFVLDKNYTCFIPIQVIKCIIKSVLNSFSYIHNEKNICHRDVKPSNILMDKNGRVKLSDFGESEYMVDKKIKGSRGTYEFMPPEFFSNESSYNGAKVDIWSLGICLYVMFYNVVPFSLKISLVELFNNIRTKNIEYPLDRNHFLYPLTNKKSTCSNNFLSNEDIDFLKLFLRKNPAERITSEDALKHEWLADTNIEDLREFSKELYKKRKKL
Sequence of Plasmodium falciparum protein kinase 6 (PK6, PF3D7_1337100) (Q8IDW1 1-305): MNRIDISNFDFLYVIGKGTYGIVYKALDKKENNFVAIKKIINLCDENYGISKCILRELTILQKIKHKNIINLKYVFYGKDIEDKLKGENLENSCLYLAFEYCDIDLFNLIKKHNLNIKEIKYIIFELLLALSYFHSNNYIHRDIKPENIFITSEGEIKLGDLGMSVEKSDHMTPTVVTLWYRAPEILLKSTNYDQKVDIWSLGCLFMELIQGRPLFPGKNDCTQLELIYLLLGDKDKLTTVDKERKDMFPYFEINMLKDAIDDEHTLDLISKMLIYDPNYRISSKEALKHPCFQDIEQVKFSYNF
Sequence of Calcium-dependent protein kinase 1 (Plasmodium falciparum (isolate 3D7)) (P62344 whole entry, looked up): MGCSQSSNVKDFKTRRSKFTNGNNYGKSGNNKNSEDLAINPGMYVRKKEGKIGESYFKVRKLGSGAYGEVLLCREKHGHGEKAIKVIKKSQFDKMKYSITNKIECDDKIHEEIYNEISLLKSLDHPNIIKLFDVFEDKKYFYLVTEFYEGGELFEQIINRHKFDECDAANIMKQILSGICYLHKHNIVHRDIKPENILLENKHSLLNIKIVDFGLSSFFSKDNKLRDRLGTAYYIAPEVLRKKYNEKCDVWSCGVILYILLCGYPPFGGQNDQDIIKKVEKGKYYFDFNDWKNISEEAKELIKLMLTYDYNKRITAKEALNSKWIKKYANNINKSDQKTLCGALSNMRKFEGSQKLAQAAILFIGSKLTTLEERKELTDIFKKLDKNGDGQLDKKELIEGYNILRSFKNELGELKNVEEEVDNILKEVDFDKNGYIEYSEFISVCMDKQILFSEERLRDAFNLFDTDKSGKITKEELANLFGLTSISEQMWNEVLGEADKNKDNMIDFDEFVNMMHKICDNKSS
Sequence of L-lactate dehydrogenase (Plasmodium falciparum (isolate CDC / Honduras)) (Q27743 whole entry, looked up): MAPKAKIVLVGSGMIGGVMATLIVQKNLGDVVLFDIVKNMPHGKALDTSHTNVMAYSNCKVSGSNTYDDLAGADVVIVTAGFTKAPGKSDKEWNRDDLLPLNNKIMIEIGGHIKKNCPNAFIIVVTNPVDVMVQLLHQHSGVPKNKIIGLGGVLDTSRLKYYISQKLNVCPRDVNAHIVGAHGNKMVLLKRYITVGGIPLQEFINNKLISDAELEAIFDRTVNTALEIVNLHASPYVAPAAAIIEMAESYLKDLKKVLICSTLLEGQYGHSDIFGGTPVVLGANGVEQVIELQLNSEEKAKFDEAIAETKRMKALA

CCN1CCN(Cc2ccc(-c3ccc(NS(=O)(=O)c4cccc5cccnc45)cc3)cc2)CC1
active: growth inhibition [4] 90%
inactive: growth inhibition [1] 42% | inhibition [2] 29% | inhibition [3] -2% | outcome [5] | outcome [6] | outcome [7] | outcome [8]

COc1cccc(-c2cnc(-c3ccncc3)nc2C2CCN(Cc3ccc(NC(C)=O)cc3)CC2)c1
active: growth inhibition [4] 89%
inactive: growth inhibition [1] -3% | inhibition [2] 17% | inhibition [3] 0% | outcome [5] | outcome [6] | outcome [7] | outcome [8]

O=C(Nc1cccc([N+](=O)[O-])c1)Nc1cccc(C(F)(F)F)c1
inactive: inhibition [2] 0% | inhibition [3] -8% | outcome [5] | outcome [6] | outcome [7] | outcome [8]
active: growth inhibition [1] 81% | growth inhibition [4] 92%

Cc1cc(NC(c2ccc(Cl)cc2)c2ccc3cccnc3c2O)no1 (stereo not given)
active: inhibition [2] 50% | growth inhibition [4] 88%
inactive: growth inhibition [1] 26% | inhibition [3] 5% | outcome [5] | outcome [6] | outcome [7] | outcome [8]

CCCCCN1CCCCC(NS(=O)(=O)c2ccc(C(=O)Nc3ccc(C(F)(F)F)cc3)cc2)C1 (stereo not given)
active: growth inhibition [4] 89%
inactive: growth inhibition [1] -4% | inhibition [2] 34% | inhibition [3] -2% | outcome [5] | outcome [6] | outcome [7] | outcome [8]

Cc1cc(C=C2SC(=Nc3ccccc3)N(C3CCCC3)C2=O)c(C)n1-c1ccc(Cl)cc1
active: growth inhibition [1] 70% | growth inhibition [4] 100%
inactive: inhibition [2] -8% | inhibition [3] -1% | outcome [5] | outcome [6] | outcome [7] | outcome [8]

Cc1c(C)n(Cc2ccccc2)c2ncnc(OC3CCN(CC(=O)NCC4CC4)CC3)c12
inactive: inhibition [2] 17% | inhibition [3] -3% | outcome [5] | outcome [6] | outcome [7] | outcome [8]
active: growth inhibition [1] 79% | growth inhibition [4] 92%

O=C(NCCNc1ccnc(Nc2ccc(F)cc2)n1)Nc1ccc2c(c1)OCO2
active: growth inhibition [4] 97%
inactive: growth inhibition [1] 3% | inhibition [2] 15% | inhibition [3] 0% | outcome [5] | outcome [6] | outcome [7] | outcome [8]

COc1ccc2nccc([C@@H](O)CN3CCC(NCc4cc5cccnc5[nH]4)CC3)c2n1
inactive: growth inhibition [1] 0% | inhibition [2] 7% | inhibition [3] -2% | outcome [5] | outcome [6] | outcome [7] | outcome [8]
active: growth inhibition [4] 90%

CC(O)C1CCCCN1C(=O)c1ccc(-c2ccc(-c3nc4ccccc4[nH]3)s2)cc1 (stereo not given)
inactive: inhibition [2] 33% | inhibition [3] -2% | outcome [5] | outcome [6] | outcome [7] | outcome [8]
active: growth inhibition [1] 98% | growth inhibition [4] 101%
